The campaign covered roughly 340,000 compounds. About 1,000 (0.29%) were called active. Cut-off read from the data, not from the text of the source: inconclusive = inhibition above about 29% without an active follow-up result; inactive = below that. Only a sample is shown. Potency and affinity values are given separately.
Molecular target: Genome polyprotein (Dengue virus type 2 (strain 16681-PDK53)) (UniProt P29991)
Experiment: Dengue-2 NS5 methyltransferase inhibitors, primary screen, biochemical, confirmation dose response (AID 588689)
Details: Dengue-2 NS5 methyltransferase capping enzyme assay, at 25 µM, stronger effect = higher value
[1] = measured here: pilot screen replicate inhibition

Sequence of Genome polyprotein (Dengue virus type 2 (strain 16681-PDK53)) (P29991 whole entry, looked up): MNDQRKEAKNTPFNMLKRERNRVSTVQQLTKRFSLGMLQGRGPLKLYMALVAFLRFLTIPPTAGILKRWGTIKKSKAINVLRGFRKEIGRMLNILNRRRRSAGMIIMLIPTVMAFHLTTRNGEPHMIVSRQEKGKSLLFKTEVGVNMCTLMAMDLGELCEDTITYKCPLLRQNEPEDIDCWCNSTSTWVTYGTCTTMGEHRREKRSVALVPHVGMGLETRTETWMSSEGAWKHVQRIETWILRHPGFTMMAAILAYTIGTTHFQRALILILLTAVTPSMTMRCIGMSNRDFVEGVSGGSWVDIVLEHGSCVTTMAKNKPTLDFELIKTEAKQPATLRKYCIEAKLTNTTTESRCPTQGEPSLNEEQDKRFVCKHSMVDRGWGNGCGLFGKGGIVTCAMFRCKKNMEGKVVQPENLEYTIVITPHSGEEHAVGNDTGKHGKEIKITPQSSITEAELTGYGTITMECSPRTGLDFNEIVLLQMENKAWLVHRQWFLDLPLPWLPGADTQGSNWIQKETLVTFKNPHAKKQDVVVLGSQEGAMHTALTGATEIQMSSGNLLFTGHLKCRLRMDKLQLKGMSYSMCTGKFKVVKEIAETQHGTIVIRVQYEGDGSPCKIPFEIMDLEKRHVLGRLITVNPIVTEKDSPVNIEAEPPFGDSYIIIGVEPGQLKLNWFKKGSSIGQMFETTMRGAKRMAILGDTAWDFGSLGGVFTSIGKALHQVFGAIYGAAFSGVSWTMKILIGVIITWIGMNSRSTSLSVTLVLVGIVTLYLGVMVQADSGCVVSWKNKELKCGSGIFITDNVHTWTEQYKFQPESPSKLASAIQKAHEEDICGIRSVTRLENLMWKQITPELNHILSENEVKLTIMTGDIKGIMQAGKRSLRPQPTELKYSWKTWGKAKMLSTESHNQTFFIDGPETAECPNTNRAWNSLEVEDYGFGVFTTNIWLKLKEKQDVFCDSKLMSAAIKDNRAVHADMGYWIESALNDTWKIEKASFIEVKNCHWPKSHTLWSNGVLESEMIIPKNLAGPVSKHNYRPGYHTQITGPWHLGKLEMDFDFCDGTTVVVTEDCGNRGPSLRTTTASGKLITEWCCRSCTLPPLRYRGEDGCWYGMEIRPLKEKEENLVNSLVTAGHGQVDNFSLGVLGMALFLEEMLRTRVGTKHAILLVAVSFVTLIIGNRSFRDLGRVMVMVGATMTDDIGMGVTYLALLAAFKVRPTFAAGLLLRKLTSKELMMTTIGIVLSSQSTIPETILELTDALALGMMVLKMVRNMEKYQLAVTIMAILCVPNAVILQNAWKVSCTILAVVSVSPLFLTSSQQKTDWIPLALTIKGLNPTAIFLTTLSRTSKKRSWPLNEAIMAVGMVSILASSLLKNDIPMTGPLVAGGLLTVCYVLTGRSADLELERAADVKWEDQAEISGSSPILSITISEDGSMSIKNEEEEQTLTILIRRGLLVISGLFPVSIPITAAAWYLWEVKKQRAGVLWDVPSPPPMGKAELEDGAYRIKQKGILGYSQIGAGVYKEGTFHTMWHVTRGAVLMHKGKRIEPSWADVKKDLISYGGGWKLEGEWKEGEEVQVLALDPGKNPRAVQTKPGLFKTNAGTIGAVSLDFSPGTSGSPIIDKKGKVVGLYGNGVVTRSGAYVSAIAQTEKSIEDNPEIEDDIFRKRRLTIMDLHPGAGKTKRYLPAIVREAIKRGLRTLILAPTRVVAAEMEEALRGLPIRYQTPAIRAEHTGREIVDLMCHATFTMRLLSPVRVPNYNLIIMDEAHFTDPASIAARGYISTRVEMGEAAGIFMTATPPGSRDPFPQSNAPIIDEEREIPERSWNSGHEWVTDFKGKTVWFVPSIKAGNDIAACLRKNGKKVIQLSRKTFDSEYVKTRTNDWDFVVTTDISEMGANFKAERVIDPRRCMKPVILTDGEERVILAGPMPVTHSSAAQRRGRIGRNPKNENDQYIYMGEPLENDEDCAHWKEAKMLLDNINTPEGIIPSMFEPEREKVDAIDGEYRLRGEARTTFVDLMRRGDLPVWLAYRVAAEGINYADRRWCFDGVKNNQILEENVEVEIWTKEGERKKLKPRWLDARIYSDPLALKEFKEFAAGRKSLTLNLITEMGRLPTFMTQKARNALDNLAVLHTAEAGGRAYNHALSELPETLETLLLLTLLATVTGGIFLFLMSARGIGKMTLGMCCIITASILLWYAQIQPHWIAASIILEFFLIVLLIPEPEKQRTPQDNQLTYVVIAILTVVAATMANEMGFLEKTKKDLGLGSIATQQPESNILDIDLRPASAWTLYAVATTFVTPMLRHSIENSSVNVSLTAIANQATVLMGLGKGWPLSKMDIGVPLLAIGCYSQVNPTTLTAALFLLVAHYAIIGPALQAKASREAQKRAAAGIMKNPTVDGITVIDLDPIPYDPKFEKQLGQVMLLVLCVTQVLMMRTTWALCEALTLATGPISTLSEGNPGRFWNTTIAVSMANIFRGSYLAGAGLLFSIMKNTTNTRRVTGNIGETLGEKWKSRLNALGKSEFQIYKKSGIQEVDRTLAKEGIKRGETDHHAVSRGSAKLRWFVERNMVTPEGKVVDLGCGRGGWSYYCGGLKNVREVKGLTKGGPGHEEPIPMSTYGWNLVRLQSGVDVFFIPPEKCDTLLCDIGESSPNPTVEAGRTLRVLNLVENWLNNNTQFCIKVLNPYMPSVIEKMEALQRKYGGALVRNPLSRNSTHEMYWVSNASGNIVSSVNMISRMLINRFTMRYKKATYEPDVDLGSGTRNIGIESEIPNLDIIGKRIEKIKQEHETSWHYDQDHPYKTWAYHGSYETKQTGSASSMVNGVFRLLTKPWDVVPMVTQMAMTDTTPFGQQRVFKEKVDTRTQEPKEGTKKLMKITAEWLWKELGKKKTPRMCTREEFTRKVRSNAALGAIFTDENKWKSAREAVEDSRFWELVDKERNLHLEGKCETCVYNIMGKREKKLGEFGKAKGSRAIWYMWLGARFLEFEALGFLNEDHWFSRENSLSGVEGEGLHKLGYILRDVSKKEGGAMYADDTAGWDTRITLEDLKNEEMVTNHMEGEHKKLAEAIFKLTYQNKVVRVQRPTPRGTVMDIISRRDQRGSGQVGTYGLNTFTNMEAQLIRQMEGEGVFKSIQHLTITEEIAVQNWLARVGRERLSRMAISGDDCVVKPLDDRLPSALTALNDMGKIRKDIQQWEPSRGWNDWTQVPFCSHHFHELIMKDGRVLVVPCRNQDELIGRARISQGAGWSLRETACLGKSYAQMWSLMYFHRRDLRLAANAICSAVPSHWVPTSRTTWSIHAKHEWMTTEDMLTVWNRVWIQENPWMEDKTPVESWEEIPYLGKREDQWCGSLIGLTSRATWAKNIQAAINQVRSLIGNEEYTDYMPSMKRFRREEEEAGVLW

Row | Structure (SMILES) | inhibition | inhibition [1]
1 | O=C(/C=C1\SC(=O)NC1=O)Nc1ccc(F)cc1 | 0% (inactive) | –
2 | Cc1cc(Br)ccc1NC(=O)CNC(=O)CSc1n[nH]c(N)n1 | -4.68% (inactive) | –
3 | O=C(COC(=O)c1cc(Cl)ccc1O)Nc1cc(C(F)(F)F)ccc1N1CCOCC1 | -3.11% (inactive) | –
4 | CCCN1Cc2cccc(C(=O)NCCc3cccc(C)c3)c2C1=O | 3.25% (inactive) | –
5 | COc1cc(C2CC(=O)OC3=C2C(=O)CC(C)(C)C3)cc(OC)c1OC (centres undefined) | 2.26% (inactive) | –
6 | COc1cc(NC2=CC(=O)CC(C)(C)C2)cc(OC)c1OC | 1.61% (inactive) | –
7 | CCOc1ccc(S(=O)(=O)NC(C)(C)C)cc1-c1nc2c(C(C)(C)C)nn(C)c2c(=O)[nH]1 | -2.73% (inactive) | –
8 | Cc1cc[n+](-c2ccccc2)c2ccccc12 | -10.7% (inactive) | –
9 | O=C(CSCc1c(F)cccc1Cl)NCc1ccco1 | -1.37% (inactive) | –
10 | CCN(CC)S(=O)(=O)c1ccc(C(=O)NCC2CCCCC2)cc1 | 2.49% (inactive) | –
11 | O=C(Nc1ccc(F)cc1)c1cc2cc(Cl)ccc2[nH]1 | 1.32% (inactive) | –
12 | COc1ccc(-c2ccc(SCC(=O)N3CC(=O)Nc4ccccc43)nn2)cc1 | -4.15% (inactive) | –
13 | CCn1cc(/C=C/C(=O)NCc2c(C)nn(C)c2C)cn1 | -7.26% (inactive) | –
14 | O=C1NC(=O)/C(=C/c2cccc(O)c2)N1 | 1.96% (inactive) | –
15 | Cc1ccc(OCCN2C(=O)c3ccccc3C2=O)c(C)c1 | 1.61% (inactive) | –
16 | C(=N\n1cnnc1)/c1cccc(OCCOc2ccccc2)c1 | -9.55% (inactive) | –
17 | COc1ccccc1OCCCOc1cccc(/C=C2\SC(=O)NC2=O)c1 | -1.96% (inactive) | 6.37%
18 | O=C1NC(=S)N/C1=C/c1ccc2ccccc2c1 | 5.93% (inactive) | 2.73%
19 | O=C1NC(=S)S/C1=C\c1ccc2ccccc2c1 | -15.5% (inactive) | –
20 | CNC(=O)NC(=O)CSc1nc2cc(C(=O)OC)ccc2c(=O)n1-c1ccccc1 | -2.77% (inactive) | –
21 | COc1ccc2nc(C)cc(SCC(NC(C)=O)C(=O)OC(C)C)c2c1 (centres undefined) | 0.78% (inactive) | –

Row | Structure (SMILES) | inhibition | inhibition [1]
22 | COc1ccccc1C(=O)Nc1ncc2c(n1)CC(c1ccco1)CC2=O (centres undefined) | -1.36% (inactive) | –
23 | O=C(NCc1ccccn1)c1cc(S(=O)(=O)N2CCCCCC2)ccc1Cl | 1.3% (inactive) | –
24 | COc1cc(C(=O)O/N=C2\C=CC(=O)C(C)=C2)cc(OC)c1OC | -39% (inactive) | –
25 | Oc1ccc(/C=N/N2CCN(C3c4ccccc4-c4ccccc43)CC2)cc1 | -2.06% (inactive) | –
26 | COc1ccc(OC)c2c1CCC2=O | 0% (inactive) | –
27 | COc1ccc(N)c2c1C(=O)c1ccccc1C2=O | -1.95% (inactive) | –
28 | CCOc1ccc(S(=O)(=O)N2CCCCC2)cc1NC(=O)C1COc2ccccc2O1 (centres undefined) | 1.45% (inactive) | –
29 | O=C(NCc1ccccc1)c1cnc(Cl)c(Cl)c1 | -7.44% (inactive) | –
30 | COC(=O)c1ccc(COc2cccnc2[N+](=O)[O-])cc1 | 0% (inactive) | –
31 | O=C(N/N=C/c1cccc(Cl)c1)C1CCCC1 | 0% (inactive) | –
32 | O=C(Nc1ccccc1C(=O)O)c1cccc(F)c1 | 3.35% (inactive) | –
33 | O=C(Nc1ccccc1C(=O)Nc1ccccc1C(=O)O)c1ccccc1 | 2.59% (inactive) | –
34 | CC(=O)Nc1cccc(C(=O)Nc2ccccc2C(=O)O)c1 | 3.9% (inactive) | –
35 | Cc1ccc(C(=O)Nc2ccc(O)cc2C(=O)O)cc1 | -8.03% (inactive) | –
36 | O=C(Nc1ccccc1C(=O)O)c1cccc(S(=O)(=O)Nc2ccc(Br)cc2)c1 | 22.4% (inactive) | –
37 | Cc1ccc(C(=O)Nc2ccccc2C(=O)O)cc1S(=O)(=O)Nc1ccccc1 | 3.97% (inactive) | –
38 | O=C(Nc1ccccc1C(=O)O)c1ccccc1 | -0.69% (inactive) | –
39 | Cc1cccc(C(=O)Nc2ccc(O)cc2C(=O)O)c1 | 14.3% (inactive) | –
40 | Cc1cccc(N(CC(O)CN2CCOCC2)S(=O)(=O)c2ccccc2)c1 (centres undefined) | 0% (inactive) | –
41 | Cc1cc(-c2ccccc2N)n[nH]1 | -5.29% (inactive) | –
42 | CCN(C(=O)COC(=O)c1ccccc1NCCO)c1cccc2ccccc12 | 6.52% (inactive) | –

Row | Structure (SMILES) | inhibition | inhibition [1]
43 | COc1ccc(NC(=O)c2ccc(-c3ccccc3C(F)(F)F)o2)cc1 | -7.03% (inactive) | –
44 | COc1cc(C2c3cc4c(cc3OC(NCCc3ccccc3)C2C)OCO4)cc(OC)c1OC (centres undefined) | -4.03% (inactive) | –
45 | COc1ccc(S(N)(=O)=O)cc1C(=O)OCC(=O)Nc1sccc1C#N | -21% (inactive) | –
46 | COc1ccccc1N(CC(=O)NCCSc1ccccc1)S(=O)(=O)c1ccccc1 | -5.79% (inactive) | –
47 | O=C(CSc1ncn[nH]1)N1N=C2/C(=C/c3ccco3)CCCC2C1c1ccco1 (centres undefined) | -4.57% (inactive) | –
48 | Cc1ccccc1C(=O)Nc1nnc(SC(C)C)s1 | -3.88% (inactive) | –
49 | Cc1ccc(-n2nc3c(=O)n(CC(=O)NCCCc4ccccc4)nc(C)c3c2C)cc1 | -3.57% (inactive) | –
50 | CC(C)(C)OC(=O)N1CCCC(C(=O)CC#N)C1 (centres undefined) | -13.4% (inactive) | –
51 | CC1/C(=N/O)CC(c2ccccc2)NC1c1ccccc1 (centres undefined) | 3.42% (inactive) | –
52 | COCCNc1nc(NCc2ccccc2)c2cnn(C)c2n1 | -7.24% (inactive) | –
53 | CN(C)CCCN1CC(=O)N2[C@@H](Cc3c([nH]c4ccccc34)C2(C)C)C1=O | 5.89% (inactive) | –
54 | COc1ccc(CCC(=O)Nc2sc(C(=O)N(C)C)c(C)c2C#N)cc1 | 2.58% (inactive) | –
55 | Cc1ccc(Nc2ccc(C(=O)O)cc2[N+](=O)[O-])cc1 | 17% (inactive) | –
56 | COc1ccc(Nc2ccc(C(=O)O)cc2[N+](=O)[O-])cc1 | 3.64% (inactive) | –
57 | COc1ccc(C(C)=O)cc1COC(=O)CNC(=O)C1CCCCC1 | 10.9% (inactive) | –
58 | Cc1cccc(-c2nnc(SCC3CNC(=O)O3)n2-c2ccc(Cl)cc2)c1 (centres undefined) | -12.5% (inactive) | –
59 | CC(C)=C1C2CCC1C(C(=O)Nc1sc(C)c(-c3ccc(C(C)C)cc3)c1C(N)=O)C2C(=O)O (centres undefined) | 2.89% (inactive) | –
60 | Cc1sc(NC(=O)C2CCCCC2C(=O)O)c(C(N)=O)c1-c1ccccc1 (centres undefined) | -2.08% (inactive) | –
61 | Cc1sc(NC(=O)C2C3C=CC(C3)C2C(=O)O)c(C(N)=O)c1-c1ccc(C(C)C)cc1 (centres undefined) | -5.14% (inactive) | –
62 | Cc1sc(NC(=O)C2C3CCC(C3)C2C(=O)O)c(C(N)=O)c1-c1ccc(C(C)(C)C)cc1 (centres undefined) | 7.13% (inactive) | –

From PubChem BioAssay AID588689 (Southern Research Specialized Biocontainment Screening …, 2011)
